Out of some 5,500 compounds screened, about 2,000 (36%) were called active. Not shown: some 18% with an inconclusive outcome. Rule as the data show it: active = normalized growth mostly below about 0.91 (no sharp cut-off); inconclusive = no clear call, values can overlap the other calls; inactive = mostly above about 0.92. Some of the results follow.
Assay: chemical genetic growth profiling, strain panel (AID 1159580);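 also: tested at 20 µM; growth read once vehicle control cultures reached saturation at 30 °C; 1 = growth at the plate median or of vehicle wells; lower values mean less growth of the strain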
Conditions: S. cerevisiae deletion strains, growth OD
[1] = locus YHR030C, strain SLT2, active compounds read low
[2] = locus YJL095W, strain BCK1, active compounds read low

Measured: normalized growth

COc1ccc(-c2coc3cc(O)ccc3c2=O)c(OC)c1O
inactive: locus YAL013W, strain DEP1, active compounds read low 0.991 | locus YAL021C, strain ccr4, active compounds read low 0.979 | locus YAL026C, strain drs2, active compounds read low 0.979 | locus YAL030W, strain snc1, active compounds read low 0.947 | locus YBL061C, strain skt5, active compounds read low 0.973 | locus YBR009C, strain hhf1, active compounds read low 0.966 | locus YBR021W, strain FUR4, active compounds read low 1.12 | locus YBR023C, strain chs3, active compounds read low 0.98 | locus YBR171W, strain sec66, active compounds read low 0.983 | locus YBR229C, strain ROT2, active compounds read low 0.949 | locus YBR231C, strain swc5, active compounds read low 0.989 | locus YBR279W, strain paf1, active compounds read low 0.983 | locus YCL011C, strain gbp2, active compounds read low 0.977 | locus YCL016C, strain dcc1, active compounds read low 0.978 | locus YCL029C, strain bik1, active compounds read low 0.972 | locus YCL061C, strain MRC1, active compounds read low 0.991 | locus YCL069W, strain vba3, active compounds read low 0.981 | locus YCR088W, strain abp1, active compounds read low 0.983 | locus YDL005C, strain med2, active compounds read low 0.977 | locus YDL035C, strain GPR1, active compounds read low 1 | locus YDL040C, strain nat1, active compounds read low 0.987 | locus YDL074C, strain BRE1, active compounds read low 1.03 | locus YDL101C, strain DUN1, active compounds read low 0.97 | locus YDL185W, strain tfp1, active compounds read low 0.968 | locus YDL192W, strain arf1, active compounds read low 0.984 | locus YDR001C, strain nth1, active compounds read low 0.983 | locus YDR069C, strain doa4, active compounds read low 0.947 | locus YDR101C, strain arx1, active compounds read low 0.975 | locus YDR137W, strain rgp1, active compounds read low 0.986 | locus YDR159W, strain sac3, active compounds read low 0.953 | locus YDR162C, strain NBP2, active compounds read low 0.966 | locus YDR195W, strain ref2 0.94 | locus YDR297W, strain sur2, active compounds read low 0.979 | locus YDR318W, strain mcm21, active compounds read low 0.99 | locus YDR334W, strain swr1, active compounds read low 0.967 | locus YDR335W, strain msn5, active compounds read low 0.991 | locus YDR388W, active compounds read low 0.988 | locus YDR392W, strain spt3, active compounds read low 0.945 | locus YDR502C, strain sam2, active compounds read low 0.977 | locus YEL003W, strain gim4, active compounds read low 0.976 | locus YEL037C, strain rad23, active compounds read low 0.967 | locus YEL061C, strain CIN8 (second series), active compounds read low 0.967 | locus YEL061C, strain CIN8, active compounds read low 0.985 | locus YER015W, strain faa2, active compounds read low 0.983 | locus YER016W, strain bim1, active compounds read low 0.986 | locus YER110C, active compounds read low 0.962 | locus YER111C, strain swi4, active compounds read low 0.971 | locus YER155C, strain BEM2 (second series), active compounds read low 0.985 | locus YER155C, strain BEM2, active compounds read low 1 | locus YER167W, strain BCK2, active compounds read low 0.983 | locus YFR010W, strain ubp6, active compounds read low 0.968 | locus YGL078C, strain dbp3, active compounds read low 0.986 | locus YGL086W, strain mad1, active compounds read low 0.971 | locus YGL167C, strain pmr1, active compounds read low 0.959 | locus YGL173C, strain kem1, active compounds read low 0.974 | locus YGL227W, strain vid30, active compounds read low 0.957 | locus YGL240W, strain doc1, active compounds read low 0.977 | locus YGL248W, strain PDE1, active compounds read low 0.982 | locus YGL253W, strain hxk2, active compounds read low 0.989 | locus YGR135W, strain pre9, active compounds read low 1.01 | locus YGR252W, strain gcn5, active compounds read low 1.12 | locus YHR013C, strain ard1, active compounds read low 0.933 | locus YHR027C, strain rpn1, active compounds read low 0.989 | [1] 0.99 | locus YHR079C, strain IRE1 (second series), active compounds read low 0.974 | locus YHR094C, strain hxt1, active compounds read low 0.988 | locus YHR129C, strain ARP1, active compounds read low 0.993 | locus YHR142W, strain chs7, active compounds read low 1 | locus YHR200W, strain rpn10, active compounds read low 0.991 | locus YIL066C, strain RNR3, active compounds read low 0.981 | locus YIL073C, strain SPO22, active compounds read low 0.98 | locus YIL125W, strain kgd1, active compounds read low 0.99 | locus YIR030C, strain dcg1, active compounds read low 0.985 | locus YJL092W, strain hpr5, active compounds read low 0.986 | locus YJL095W, strain BCK1 (second series), active compounds read low 0.986 | [2] 0.978 | locus YJL115W, strain asf1, active compounds read low 0.996 | locus YJL129C, strain trk1, active compounds read low 0.966 | locus YJL134W, strain LCB3, active compounds read low 0.983 | locus YJL154C, strain vps35, active compounds read low 0.977 | locus YJL164C, strain tpk1, active compounds read low 0.969 | locus YJL166W, strain qcr8, active compounds read low 0.98 | locus YJL168C, strain set2, active compounds read low 0.993 | locus YJL187C, strain SWE1 (second series), active compounds read low 0.963 | locus YJL187C, strain SWE1, active compounds read low 0.979 | locus YJR043C, strain POL32, active compounds read low 0.985 | locus YKL009W, strain mrt4, active compounds read low 0.965 | locus YKL068W, active compounds read low 0.975 | locus YKL085W, strain MDH1 (second series), active compounds read low 0.976 | locus YKL085W, strain MDH1, active compounds read low 0.976 | locus YKL160W, strain elf1, active compounds read low 0.999 | locus YKR001C, strain vps1, active compounds read low 1 | locus YKR026C, strain gcn3, active compounds read low 0.961 | locus YKR091W, strain srl3, active compounds read low 0.973 | locus YLL001W, strain dnm1, active compounds read low 1 | locus YLL026W, active compounds read low 0.991 | locus YLL041C, strain sdh2, active compounds read low 0.994 | locus YLR027C, strain aat2, active compounds read low 0.976 | locus YLR039C, strain RIC1, active compounds read low 0.97 | locus YLR058C, strain SHM2, active compounds read low 0.972 | locus YLR102C, strain apc9, active compounds read low 0.991 | locus YLR221C, strain rsa3, active compounds read low 0.966 | locus YLR258W, strain gsy2, active compounds read low 0.983 | locus YLR262C, strain YPT6 (second series), active compounds read low 0.977 | locus YLR262C, strain YPT6, active compounds read low 0.907 | locus YLR268W, strain sec22, active compounds read low 0.989 | locus YLR320W, strain mms22, active compounds read low 0.979 | locus YLR330W, strain CHS5, active compounds read low 0.99 | locus YLR342W, strain FKS1 (second series), active compounds read low 0.987 | locus YLR342W, strain FKS1, active compounds read low 0.967 | locus YLR357W, strain rsc2, active compounds read low 0.947 | locus YLR370C, strain arc18, active compounds read low 0.978 | locus YLR371W, strain rom2, active compounds read low 0.983 | locus YLR384C, strain iki3, active compounds read low 0.975 | locus YLR418C, strain cdc73, active compounds read low 1.01 | locus YML016C, strain PPZ1, active compounds read low 0.993 | locus YML032C, strain rad52, active compounds read low 0.983 | locus YML120C, strain ndi1, active compounds read low 0.971 | locus YML124C, strain tub3, active compounds read low 0.991 | locus YMR058W, strain fet3, active compounds read low 0.977 | locus YMR078C, strain ctf18, active compounds read low 0.982 | locus YMR125W, strain sto1, active compounds read low 0.96 | locus YMR129W, active compounds read low 0.981 | locus YMR205C, strain PFK2, active compounds read low 0.953 | locus YMR223W, strain ubp8, active compounds read low 0.981 | locus YMR231W, strain pep5, active compounds read low 0.982 | locus YMR307W, strain GAS1, active compounds read low 1.16 | locus YNL067W, strain RPL9B, active compounds read low 0.972 | locus YNL071W, strain lat1, active compounds read low 0.984 | locus YNL153C, strain GIM3, active compounds read low 0.954 | locus YNL209W, strain ssb2, active compounds read low 0.982 | locus YNL233W, strain BNI4, active compounds read low 1 | locus YNL248C, strain rpa49, active compounds read low 1 | locus YNL250W, strain rad50, active compounds read low 0.99 | locus YNL271C, strain bni1, active compounds read low 0.987 | locus YNL298W, strain CLA4, active compounds read low 0.992 | locus YNL307C, strain MCK1, active compounds read low 0.995 | locus YNL322C, strain KRE1 (second series), active compounds read low 0.953 | locus YNL322C, strain KRE1, active compounds read low 0.99 | locus YNR049C, strain mso1, active compounds read low 0.972 | locus YNR052C, strain pop2, active compounds read low 0.991 | locus YOL012C, strain htz1 0.858 | locus YOL147C, strain pex11, active compounds read low 0.988 | locus YOR001W, strain rrp6, active compounds read low 1 | locus YOR061W, strain CKA2, active compounds read low 0.966 | locus YOR069W, strain VPS5, active compounds read low 0.997 | locus YOR070C, strain gyp1, active compounds read low 0.985 | locus YOR080W, strain dia2, active compounds read low 0.965 | locus YOR083W, strain WHI5, active compounds read low 0.977 | locus YOR106W, strain vam3, active compounds read low 0.992 | locus YOR136W, strain idh2, active compounds read low 0.99 | locus YOR144C, strain elg1, active compounds read low 0.988 | locus YOR184W, strain ser1, active compounds read low 0.974 | locus YOR265W, strain rbl2, active compounds read low 0.985 | locus YOR270C, strain vph1, active compounds read low 0.977 | locus YOR290C, strain snf2, active compounds read low 0.92 | locus YOR316C, strain cot1, active compounds read low 0.984 | locus YPL051W, strain arl3, active compounds read low 1 | locus YPL055C, strain LGE1, active compounds read low 0.984 | locus YPL078C, strain atp4, active compounds read low 0.982 | locus YPL106C, strain sse1, active compounds read low 0.966 | locus YPL240C, strain hsp82, active compounds read low 1 | locus YPR119W, strain clb2, active compounds read low 0.973 | locus YPR141C, strain kar3, active compounds read low 0.985 | locus YPR163C, strain tif3, active compounds read low 0.997 | locus YPR167C, strain met16, active compounds read low 0.997 | strain wtn01, active compounds read low 0.981

COc1ccc2c(=O)c(-c3ccc(O)cc3)coc2c1
inactive: [1] 0.966 | locus YHR079C, strain IRE1, active compounds read low 0.939 | [2] 0.962 | locus YJR066W, strain TOR1, active compounds read low 0.918 | locus YLR113W, strain HOG1, active compounds read low 0.955 | locus YNL183C, strain NPR1, active compounds read low 0.918 | locus YOR231W, strain MKK1, active compounds read low 0.942 | locus YPL256C, strain CLN2, active compounds read low 0.925
